Assay outcomes as filed in PubChem BioAssay.
Rows were chosen to be rich in hits. Some 3.3% of all compounds tested hit in one or more screens of this group.
INS-1E GSIS act: GLuc luminescence reporter in INS-1E cells, primary screen for activators of glucose-dependent secretion of insulin | INS-1E GLuc reporter insulin secretion, 2-3 h | activation, % at 16.6 µM | actives 0.61% (n = 370,000);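 active = lowest replicate activation of at least 40%, so every replicate reaches that level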;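 also: 0% = median of neutral control wells and 100% = median of IBMX positive control wells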
ERAP1 inh: ERAP1 (human) enzyme inhibition; recombinant ERAP1, Leu-AMC fluorescence, 60 min; Q9NZ08; AID 652197; actives 0.15% (n = 340,000); inhibition, % at 10.7 µM;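 active = mean replicate inhibition of at least 30%, or all replicates individually reaching that 30% level; inactive = mean below 30% and not every replicate reaching it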;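 also: 0% = neutral control wells and 100% = L-leucinethiol positive control wells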
SIRT5 inh: blocks human SIRT5 desuccinylation of peptide. Q9NXA8. Purified SirT5, succinyl-peptide AMC, trypsin-coupled fluorescence. inhibition, % at 15 µM. actives 1.1% (n = 330,000); in the data active = inhibition above about 15%
Target sequence (Q9NXA8 whole entry, looked up): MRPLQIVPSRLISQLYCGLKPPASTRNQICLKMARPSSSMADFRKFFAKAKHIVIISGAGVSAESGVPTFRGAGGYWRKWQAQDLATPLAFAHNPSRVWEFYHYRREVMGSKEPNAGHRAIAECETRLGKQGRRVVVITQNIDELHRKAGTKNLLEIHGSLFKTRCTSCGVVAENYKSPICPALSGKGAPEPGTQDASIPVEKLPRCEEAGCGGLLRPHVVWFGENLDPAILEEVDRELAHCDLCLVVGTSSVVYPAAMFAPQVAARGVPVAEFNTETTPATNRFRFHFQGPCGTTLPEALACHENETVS
FGF22 binding: FGF22 (human) thermal shift binding; AID 651658; activity (Tm shift, normalised), % at 9.99 µM; actives 1.5% (n = 340,000); recombinant FGF22 thermal shift, SYPRO orange fluorescence; percent of sucrose octasulfate shift, DMSO zero;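 active = mean Tm shift, scaled 0 neutral to 100 positive control, at about 1.3% or above, every replicate too, limit read from the data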
Target sequence (Q9HCT0 whole entry, looked up): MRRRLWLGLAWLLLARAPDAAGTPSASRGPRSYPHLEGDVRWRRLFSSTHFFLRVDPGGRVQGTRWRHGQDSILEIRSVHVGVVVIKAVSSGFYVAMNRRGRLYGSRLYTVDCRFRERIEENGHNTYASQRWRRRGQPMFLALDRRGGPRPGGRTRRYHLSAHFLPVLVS
Casp6 inh: inhibitors of human caspase-6; P55212; purified caspase-6, Z-VEID-R110 cleavage fluorescence; inhibition, % at 12.5 µM; actives 0.53% (n = 350,000); AID 686996;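 active = mean inhibition across replicates at least about 35%, with every replicate also reaching that limit, limit read from the data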;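 also: 0% = median of neutral control wells and 100% = no fluorescence left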
* hit, by the source's call; x = no result shown; ! = not confirmed by another sample.

SMILES	INS-1E GSIS act	ERAP1 inh	SIRT5 inh	FGF22 binding	Casp6 inh
C[C@@H]1CN([C@@H](C)CO)C(=O)c2cc(NC(=O)NC3CCCCC3)ccc2O[C@H]1CN(C)C(=O)Nc1ccc2c(c1)OCO2	-3	2	2	0	-2
COc1cc(C2NC(=S)NC3=C2CCc2ccccc23)cc(OC)c1OC (stereo unspecified)	1	-2	-1	0	0
CCOC(=O)c1cc(-c2ccc(N3CCOCC3)cc2)nn1-c1ccccc1C(=O)O	2	7	3	0	40*
Cc1ccc(S(=O)(=O)N(C)c2ccc(OCC(=O)Nc3ccc(S(C)(=O)=O)cc3)cc2)cc1	-7	0	-1	0	1
CC(C)C(=O)N=c1sc2cc(F)cc(F)c2n1C	x	0	17*	0	1
C[C@H](CO)N1C[C@H](C)[C@@H](CN(C)Cc2ccc(-c3ccccc3)cc2)Oc2c(NS(=O)(=O)c3ccccc3)cccc2C1=O	-5	-2	16*!	-1	-1
CCOc1ccc(Nc2nc(N)nc(CN3CCN(c4ccccc4F)CC3)n2)cc1	-7	-3	0	44*	5
CC1CC(C)CN(C(=O)COC(=O)C2CCN(S(=O)(=O)c3c(Cl)cccc3Cl)CC2)C1 (stereo unspecified)	-35	-3	11	0	0
CCNc1nc(NC(C)C)nc(N(C#N)C(C)C(=O)N(CC)CC)n1 (stereo unspecified)	9	-2	-1	0	-1
COCC(=O)Nc1ccc2c(c1)[C@@H]1C[C@@H](CC(=O)NCc3cccnc3)O[C@@H](CO)[C@@H]1O2	14	-1	-2	0	0
CO[C@@H]1CN(C)C(=O)c2cc(NC(=O)Nc3cccc(Cl)c3)ccc2OC[C@H](C)N(C)C[C@H]1C	-9	x	x	x	x
CO[C@@H](CN(C)C(=O)C1CC1)[C@@H](C)CN(C(=O)Nc1ccc(C(F)(F)F)cc1)[C@@H](C)CO	-38	-7	0	0	3
CN(C)Cc1ccccc1CNC(=O)c1ccc(Cl)c(S(=O)(=O)NC2CC2)c1	x	-2	x	43*	1
O=C(Cc1cccnc1)N1CC(=O)N2[C@H](C1)[C@@H](c1ccc(-c3cccc(F)c3)cc1)[C@@H]2CO	7	x	x	x	x
CC#CCOCC1CN(C)C(=O)O1 (stereo unspecified)	-1	-1	x	43*	-2
CCn1c(C)c2c([n+]1CC)CC(C)(C)CC2=O	12	109*	-2	0	-4
Nc1ccc(C(=O)Nc2ccc3nc(-c4ccncc4)[nH]c3c2)cc1	6	6	1	44*	-1
O=C(Nc1ccccc1)Nc1ccc(F)cc1F	-1	-5	-1	43*	-2
Cc1ccc(S(=O)(=O)N(C)C[C@H]2OCc3ccccc3-c3c(n(C)c4ccccc34)C(=O)N([C@H](C)CO)C[C@H]2C)cc1	-19	1	20*	0	3
C[C@H](CO)N1C[C@H](C)[C@@H](CN(C)S(=O)(=O)c2ccccc2)Oc2ccc(N(C)C)cc2CC1=O	22	1	-4	-1	1
C[C@H]1CN([C@@H](C)CO)C(=O)c2cc(NC(=O)C3CCCCC3)ccc2O[C@@H]1CN(C)CC1CC1	40	4	22*	0	x
COc1ccc(-c2[nH]ncc2CN(C)Cc2cccnc2)c(OC)c1	14	7	-1	43*	2
CCC(=O)Nc1cc(C(C)(C)C)ccc1C(C)=O	67*	x	x	x	x
CCOc1ccc(C(=O)NC2CCCCCCC2)cc1	0	0	-4	0	0
CC1CCC(C(C)C)C(OC(=O)Cn2c(-c3ccc(Br)cc3)[n+](C)c3ccccc32)C1 (stereo unspecified)	275*	20	-3	0	7
SMILES	INS-1E GSIS act	ERAP1 inh	SIRT5 inh	FGF22 binding	Casp6 inh
COc1ccc2c3c(n(C)c2c1)[C@H](CO)N(C(=O)CN(C)C)CC31CN(Cc2cccnc2)C1	28	x	x	x	x
CN(C)S(=O)(=O)c1ccc(C(=O)Nc2nc(-c3cc4ccccc4o3)cs2)cc1	5	0	-2	0	-2
C[C@H]1CN([C@@H](C)CO)C(=O)c2ccccc2-c2ccccc2CO[C@@H]1CN(C)C(=O)c1ccncc1	16	x	x	x	x
O=C1C(SCCO)=C(SCCO)C(=O)c2ccccc21	32	9	-6	0	6
CCCC#Cc1ccc2c(c1)O[C@H](CN(C)CC1CCOCC1)[C@@H](C)CN([C@H](C)CO)S2(=O)=O	6	-1	8	0	1
COc1cc(C(=O)Nc2ccc(C)cc2C(NCC(=O)NN)c2ccccc2)cc(OC)c1OC (stereo unspecified)	-30	-2	19*	0	-4
O=C1CCCc2c1cc(C(=O)O)c(=O)n2-c1ccccc1	-3	3	2	43*	1
C[C@H]1CN([C@@H](C)CO)C(=O)c2cccc(NC(=O)c3ccncc3)c2O[C@@H]1CN(C)C(=O)Nc1ccccc1	1	2	4	0	0
Cc1ccc(-n2nc3c(c2NC(=O)C2CC2)CS(=O)(=O)C3)cc1C	9	1	-4	0	0
COc1ccc(OCC(=O)OCC(=O)Nc2cc(S(=O)(=O)N3CCOCC3)ccc2Cl)cc1	12	0	x	43*	-2
O=C(CN1CC(c2ccccc2)CC1=O)N/N=C/c1cc(Br)ccc1O (stereo unspecified)	-69	-3	20*	0	20
O=C(/C=C/c1ccccc1Cl)Nc1ccc(Cl)cn1	-3	-1	-3	43*	-5
COc1ccccc1NC(=O)N1CCCCN2[C@@H](CO)[C@H](c3ccc(-c4ccccc4)cc3)[C@@H]2C1	x	0	1	0	-1
CSc1ncc(C(=O)O)c(C)n1	-2	-8	-3	0	5
C[C@H]1CN([C@@H](C)CO)S(=O)(=O)c2ccc(C#CC3CCCC3)cc2O[C@H]1CN(C)Cc1cccnc1	-10	1	9	0	1
C[C@H](CO)N1C[C@H](C)[C@@H](CN(C)C)Oc2cc(/C=C/c3ccccc3)ccc2S1(=O)=O	-6	-1	4	0	2
C=CCc1cccc(CNc2c(C)cc(C)cc2C)c1O	-3	3	-2	44*	-2
COc1cccc(N(CC(=O)Nc2cccnc2)S(C)(=O)=O)c1	4	2	0	43	1
COC(=O)c1ccc2nc(NC(=O)C(C)(C)C)sc2c1	-24	0	-3	43*	-4
